The source made the active and inactive calls. How the source made its calls: active means hit-call score of the fitted dose curve at least 0.9, where 1 is the maximum; inactive means score below 0.9.
Columns and labels:
Conditions in all cases: mRNA level, 48 h; actives raise or lower the signal
[1] = read-out: Potassium channel subfamily K member 1 (KCNK1), KCNK1 (gene 3775); test: LTEA_HepaRG_KCNK1: Life Technologies and Expression Analysis (LTEA) Assay for Potassium channel subfamily K member 1 (KCNK1) using HepaRG (AID 2283511)
In short: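 Differentiated HepaRG cells, 48 h exposure in serum-free induction medium with 0.5% DMSO; 8 concentrations, half-log from 100 uM, duplicate. KCNK1 mRNA by qRT-PCR, normalized to ACTB, GAPDH, POLR2A; bidirectional fit vs DMSO.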

[2] = read-out: Keratin 19 (KRT19), KRT19 (gene 3880); test: LTEA_HepaRG_KRT19: Life Technologies and Expression Analysis (LTEA) Assay for Keratin 19 (KRT19) using HepaRG (AID 2283512)
In short: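 Differentiated human HepaRG cells, plated 48 h, were exposed in duplicate for 48 h in serum-free induction medium to eight half-log concentrations up to 100 uM in 0.5% DMSO. KRT19 mRNA was quantified by qRT-PCR, normalized to ACTB, GAPDH and POLR2A, and fitted bidirectionally versus DMSO.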

[3] = read-out: JUN Transcription Factor, JUN (gene 3725); test: LTEA_HepaRG_JUN: Life Technologies and Expression Analysis (LTEA) Assay for JUN Transcription Factor using HepaRG (AID 2283513)
In short: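 Cells plated 48 h, medium switched to serum-free induction medium, then dosed 48 h (100 uM top, half-log dilutions, 0.5% DMSO). RNA isolated; JUN measured by qRT-PCR against three housekeeping genes; gain or loss fitted relative to DMSO.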

[4] = read-out: Lipase C (LIPC), LIPC (gene 3990); test: LTEA_HepaRG_LIPC: Life Technologies and Expression Analysis (LTEA) Assay for Lipase C (LIPC) using HepaRG (AID 2283514)
In short: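 HepaRG cells, 48 h after plating, treated in duplicate for 48 h in serum-free induction medium over 8 half-log concentrations from 100 uM, 0.5% DMSO. LIPC mRNA by TaqMan qRT-PCR normalized to ACTB/GAPDH/POLR2A; bidirectional fit versus DMSO.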

[5] = read-out: Lipoprotein lipase (LPL), LPL (gene 4023); test: LTEA_HepaRG_LPL: Life Technologies and Expression Analysis (LTEA) Assay for Lipoprotein lipase (LPL) using HepaRG (AID 2283515)
In short: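 Differentiated HepaRG cells, plated 48 h, then exposed 48 h in serum-free induction medium to 8 concentrations (top 100 uM, half-log steps) in 0.5% DMSO, duplicate. LPL mRNA measured by qRT-PCR, normalized to ACTB, GAPDH and POLR2A.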

[6] = read-out: MicroRNA 122 (MIR122), gene 406906; test: LTEA_HepaRG_MIR122: Life Technologies and Expression Analysis (LTEA) Assay for MicroRNA 122 (MIR122) using HepaRG (AID 2283516); further: the transcript read is the microRNA miR-122
In short: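 HepaRG plated 48 h, switched to serum-free induction medium, then treated in duplicate for 48 h (100 uM top, half-log steps, 0.5% DMSO vehicle). RNA isolated, qRT-PCR performed, concentration-response fitted both directions relative to DMSO.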

[7] = read-out: matrix metalloproteinase-10 (MMP10), MMP10 (gene 4319); test: LTEA_HepaRG_MMP10: Life Technologies and Expression Analysis (LTEA) Assay for matrix metalloproteinase-10 (MMP10) using HepaRG (AID 2283517)
In short: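 Differentiated HepaRG cells in serum-free induction medium exposed 48 h in duplicate to 8-point half-log series up to 100 uM in 0.5% DMSO. mRNA quantified by qRT-PCR, normalised to ACTB, GAPDH, POLR2A; bidirectional fit versus DMSO.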

[8] = read-out: matrix metalloproteinase-3 (MMP3), MMP3 (gene 4314); test: LTEA_HepaRG_MMP3: Life Technologies and Expression Analysis (LTEA) Assay for matrix metalloproteinase-3 (MMP3) using HepaRG (AID 2283519)
In short: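 HepaRG cells (~100,000/well) in serum-free induction medium were dosed in duplicate for 48 h with an 8-point half-log series from 100 uM, 0.5% DMSO. MMP3 mRNA was quantified by Fluidigm TaqMan qRT-PCR, normalized to three housekeeping genes.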

[9] = read-out: Paternally Expressed 10 (PEG10), PEG10 (gene 23089); test: LTEA_HepaRG_PEG10: Life Technologies and Expression Analysis (LTEA) Assay for Paternally Expressed 10 (PEG10) using HepaRG (AID 2283520)
In short: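 HepaRG, 48 h post-plating → serum-free induction medium → 48 h chemical exposure (duplicate, 8-pt, max 100 uM, half-log, 0.5% DMSO) → lysis in RLT → TaqMan qRT-PCR for PEG10, ACTB/GAPDH/POLR2A normalisation.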

[10] = read-out: Nuclear factor NF-kappa-B p105 subunit (Homo sapiens) (UniProt P19838); test: LTEA_HepaRG_NFKB1: Life Technologies and Expression Analysis (LTEA) Assay for Nuclear Factor Kappa B Subunit 1 (NFKB1) using HepaRG (AID 2283521);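 further: TaqMan qRT-PCR transcript normalised to ACTB GAPDH and POLR2A housekeeping genes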
In short: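 Differentiated human HepaRG cells in serum-free induction medium with 0.5% DMSO were exposed for 48 h to eight half-log concentrations, top 100 uM, in duplicate. NFKB1 mRNA measured by Fluidigm TaqMan qRT-PCR, normalised to ACTB, GAPDH and POLR2A; bidirectional fit versus DMSO.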

[11] = read-out: Protein phosphatase 2A (PPP2R4), PTPA (gene 5524); test: LTEA_HepaRG_PPP2R4: Life Technologies and Expression Analysis (LTEA) Assay for Protein phosphatase 2A (PPP2R4) using HepaRG (AID 2283522)
In short: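 Readout is PPP2R4 transcript level by microfluidic qRT-PCR after 48 h chemical treatment of human HepaRG liver cells. Concentrations spanned 100 uM downward in half-log steps; gain or loss of signal was fitted relative to DMSO.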

[12] = read-out: solute carrier (SLC22A1), SLC22A1 (gene 6580); test: LTEA_HepaRG_SLC22A1: Life Technologies and Expression Analysis (LTEA) Assay for solute carrier (SLC22A1) using HepaRG (AID 2283524)
In short: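 Differentiated human HepaRG cells in serum-free induction medium, exposed 48 h in duplicate to 8-point half-log series from 100 µM top in 0.5% DMSO. SLC22A1 mRNA by TaqMan qRT-PCR normalized to ACTB, GAPDH, POLR2A; bidirectional fit versus DMSO.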

[13] = read-out: Pyruvate Dehydrogenase Kinase 4 (PDK4), PDK4 (gene 5166); test: LTEA_HepaRG_PDK4: Life Technologies and Expression Analysis (LTEA) Assay for Pyruvate Dehydrogenase Kinase 4 (PDK4) using HepaRG (AID 2283525)
In short: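 HepaRG cells plated 48 h, then switched to serum-free induction medium and exposed in duplicate for 48 h to 8 half-log concentrations from 100 uM in 0.5% DMSO. PDK4 mRNA measured by qRT-PCR, normalized to ACTB, GAPDH and POLR2A; bidirectional fit versus DMSO.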

[14] = read-out: NAD(P)H dehydrogenase [quinone] 1 (NQO1), NQO1 (gene 1728); test: LTEA_HepaRG_NQO1: Life Technologies and Expression Analysis (LTEA) Assay for NAD(P)H dehydrogenase [quinone] 1 (NQO1) using HepaRG (AID 2283526)
In short: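 HepaRG, 48 h post-plating → serum-free induction medium → test chemical 48 h (duplicate, 100 uM top, half-log x8, 0.5% DMSO) → RNA isolation → qRT-PCR, ACTB/GAPDH/POLR2A normalization; bidirectional curve fit vs DMSO baseline.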

[15] = read-out: succinate dehydrogenase complex iron sulfur subunit B (SDHB), SDHB (gene 6390); test: LTEA_HepaRG_SDHB: Life Technologies and Expression Analysis (LTEA) Assay for succinate dehydrogenase complex iron sulfur subunit B (SDHB) using HepaRG (AID 2283528)
In short: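 HepaRG cells (~100,000/well, plated 48 h) exposed in duplicate for 48 h in serum-free induction medium to 8-point half-log series from 100 uM in 0.5% DMSO; mRNA by qRT-PCR normalised to ACTB, GAPDH, POLR2A; bidirectional fit versus DMSO.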

[16] = read-out: Signal transducer and activator of transcription 3 (Homo sapiens) (UniProt P40763); test: LTEA_HepaRG_STAT3: Life Technologies and Expression Analysis (LTEA) Assay for Signal transducer and activator of transcription (STAT3) using HepaRG (AID 2283529)
In short: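 Differentiated HepaRG cells, serum-free induction medium, dosed 48 h in duplicate, 8 half-log concentrations from 100 uM in 0.5% DMSO. STAT3 mRNA by qRT-PCR, normalised to ACTB, GAPDH, POLR2A; bidirectional fit versus DMSO.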

[17] = read-out: solute carrier (SLCO1B1), SLCO1B1 (gene 10599); test: LTEA_HepaRG_SLCO1B1: Life Technologies and Expression Analysis (LTEA) Assay for solute carrier (SLCO1B1) using HepaRG (AID 2283530)
In short: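 Differentiated human HepaRG cells, plated 48 h, switched to serum-free induction medium and exposed in duplicate for 48 h to 8 half-log concentrations (top 100 uM) in 0.5% DMSO. SLCO1B1 mRNA by TaqMan qRT-PCR, normalized to ACTB/GAPDH/POLR2A.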

[18] = read-out: Phosphatase and tensin (PTEN), PTEN (gene 5728); test: LTEA_HepaRG_PTEN: Life Technologies and Expression Analysis (LTEA) Assay for Phosphatase and tensin (PTEN) using HepaRG (AID 2283523)
In short: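 HepaRG cells, 48 h after plating, exposed in duplicate for 48 h in serum-free induction medium to 8 half-log concentrations up to 100 uM (0.5% DMSO). PTEN mRNA by qRT-PCR, normalized to ACTB, GAPDH, POLR2A; bidirectional fit versus DMSO.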

[19] = read-out: Nuclear factor erythroid 2-related factor 2 (Homo sapiens) (UniProt Q16236); test: LTEA_HepaRG_NFE2L2: Life Technologies and Expression Analysis (LTEA) Assay for Nuclear factor erythroid 2-related factor 2 (NFE2L2) Transcription Factor using HepaRG (AID 2283527);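 further: TaqMan qRT-PCR transcript level normalised to ACTB GAPDH and POLR2A housekeeping genes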
In short: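 Differentiated human HepaRG cells, serum-free induction medium, exposed 48 h in duplicate to eight half-log concentrations up to 100 uM in 0.5% DMSO. NFE2L2 mRNA by Fluidigm TaqMan qRT-PCR, normalised to ACTB, GAPDH, POLR2A; bidirectional change versus DMSO.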

Measured: AC50

Signal transducer and activator of transcription 3 (Homo sapiens), sequence (P40763 whole entry, looked up): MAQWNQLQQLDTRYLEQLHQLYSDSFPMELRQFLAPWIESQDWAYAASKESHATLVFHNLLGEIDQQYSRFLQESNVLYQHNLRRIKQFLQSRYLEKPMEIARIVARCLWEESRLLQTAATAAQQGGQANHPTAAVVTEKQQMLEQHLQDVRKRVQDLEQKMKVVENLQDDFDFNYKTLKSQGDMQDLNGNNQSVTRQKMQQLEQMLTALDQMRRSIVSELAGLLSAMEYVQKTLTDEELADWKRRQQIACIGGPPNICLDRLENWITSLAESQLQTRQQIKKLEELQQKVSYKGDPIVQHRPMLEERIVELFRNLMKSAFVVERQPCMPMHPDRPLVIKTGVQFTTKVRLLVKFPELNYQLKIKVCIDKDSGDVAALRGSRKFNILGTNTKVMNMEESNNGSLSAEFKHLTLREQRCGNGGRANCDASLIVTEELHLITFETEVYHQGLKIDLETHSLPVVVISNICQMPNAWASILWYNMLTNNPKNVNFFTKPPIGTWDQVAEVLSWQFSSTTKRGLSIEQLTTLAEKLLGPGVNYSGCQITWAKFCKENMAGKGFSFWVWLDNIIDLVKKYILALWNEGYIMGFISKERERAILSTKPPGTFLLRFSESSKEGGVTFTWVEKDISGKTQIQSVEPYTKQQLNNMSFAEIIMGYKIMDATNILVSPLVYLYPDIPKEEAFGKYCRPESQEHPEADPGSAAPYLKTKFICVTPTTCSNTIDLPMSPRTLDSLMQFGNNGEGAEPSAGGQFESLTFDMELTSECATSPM
Nuclear factor NF-kappa-B p105 subunit (Homo sapiens), sequence (P19838 whole entry, looked up): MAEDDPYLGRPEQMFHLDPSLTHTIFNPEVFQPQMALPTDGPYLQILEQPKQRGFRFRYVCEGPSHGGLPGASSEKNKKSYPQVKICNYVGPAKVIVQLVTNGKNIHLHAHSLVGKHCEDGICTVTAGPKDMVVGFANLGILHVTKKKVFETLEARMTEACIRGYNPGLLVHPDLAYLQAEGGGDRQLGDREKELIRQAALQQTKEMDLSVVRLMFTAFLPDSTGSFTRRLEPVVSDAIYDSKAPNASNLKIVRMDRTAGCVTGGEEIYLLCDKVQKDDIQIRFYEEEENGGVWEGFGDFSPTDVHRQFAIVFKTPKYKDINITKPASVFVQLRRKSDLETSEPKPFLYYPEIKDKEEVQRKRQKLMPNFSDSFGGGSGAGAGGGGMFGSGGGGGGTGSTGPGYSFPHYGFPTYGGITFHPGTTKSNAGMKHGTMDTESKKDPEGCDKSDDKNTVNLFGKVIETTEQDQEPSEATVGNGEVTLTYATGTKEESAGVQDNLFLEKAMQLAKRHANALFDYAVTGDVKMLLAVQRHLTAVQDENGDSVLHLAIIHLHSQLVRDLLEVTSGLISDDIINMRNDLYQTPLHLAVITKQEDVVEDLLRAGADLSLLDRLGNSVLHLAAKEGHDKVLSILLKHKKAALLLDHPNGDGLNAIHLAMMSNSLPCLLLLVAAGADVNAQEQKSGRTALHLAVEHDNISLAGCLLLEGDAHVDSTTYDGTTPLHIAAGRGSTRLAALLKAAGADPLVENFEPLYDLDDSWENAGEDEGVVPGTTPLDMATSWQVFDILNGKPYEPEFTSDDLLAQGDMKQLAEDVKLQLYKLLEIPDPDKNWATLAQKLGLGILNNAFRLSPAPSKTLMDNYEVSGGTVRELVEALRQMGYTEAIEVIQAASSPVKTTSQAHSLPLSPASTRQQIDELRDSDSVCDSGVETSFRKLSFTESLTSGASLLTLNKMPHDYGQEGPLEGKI
Nuclear factor erythroid 2-related factor 2 (Homo sapiens), sequence (Q16236 whole entry, looked up): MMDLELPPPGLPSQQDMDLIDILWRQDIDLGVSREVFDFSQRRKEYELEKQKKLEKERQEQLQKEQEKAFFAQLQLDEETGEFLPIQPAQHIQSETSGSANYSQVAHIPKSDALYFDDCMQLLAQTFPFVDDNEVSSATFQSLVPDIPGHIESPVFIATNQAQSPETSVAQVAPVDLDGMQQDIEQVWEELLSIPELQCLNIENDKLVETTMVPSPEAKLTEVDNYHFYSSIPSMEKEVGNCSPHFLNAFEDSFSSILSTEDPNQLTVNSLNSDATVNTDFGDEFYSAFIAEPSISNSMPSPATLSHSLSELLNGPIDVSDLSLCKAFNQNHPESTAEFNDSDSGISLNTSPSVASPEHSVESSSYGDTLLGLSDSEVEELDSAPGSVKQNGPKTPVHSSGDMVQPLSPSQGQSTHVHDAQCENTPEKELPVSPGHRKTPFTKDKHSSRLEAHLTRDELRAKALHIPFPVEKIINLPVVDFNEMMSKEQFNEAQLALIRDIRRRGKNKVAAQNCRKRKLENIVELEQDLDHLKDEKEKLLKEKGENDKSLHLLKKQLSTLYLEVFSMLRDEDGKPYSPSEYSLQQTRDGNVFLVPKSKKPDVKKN

Oc1ccc2c(c1)OC[C@@H](N1CCC(O)(c3ccc(F)cc3)CC1)[C@H]2O
not listed: [18] | [19]
inactive: all other assays above

CC1=C(/C=C/C(C)=C/C=C/C(C)=C/CO)C(C)(C)CCC1
active: [8] 23.1 µM | [12] 10.4 µM | [14] 52.2 µM
inactive: all other assays above

C=CCc1ccc(O)c(OC)c1
not listed: [10] | [18]
inactive: all other assays above

COc1ccc2c(c1)c(CC(=O)O)c(C)n2C(=O)c1ccc(Cl)cc1
not listed: [10]
inactive: all other assays above

CCCCCC(=O)O
inactive: all assays above

COC(=O)c1ccc(O)cc1
inactive: all assays above

C[C@]12C=CC(=O)C=C1CC[C@@H]1[C@@H]2C(=O)C[C@@]2(C)[C@H]1CC[C@]2(O)C(=O)CO
not listed: [3] | [19]
inactive: all other assays above

Reference: PubChem BioAssay (EPA / NIEHS)
